The campaign covered roughly 200,000 compounds. About 18,000 (9%) were called active. This is one part of a sample in which actives are shown more often than they occur. A number with no mark means an inactive call. No stated cut-off is given here; in the data, active means inhibition above about 50%; inactive means the rest.

This test is described as follows: antileishmanial activity against promastigotes – primary screen (AID 1063).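 Further: promastigotes grown with compound for 44 hours at 28 °C.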 The note with it: Leishmania major promastigotes, resazurin fluorescence viability; at 10 µM; stronger effect = higher value.
Consider `COC(=O)c1ccc(CN2CCC(CO)(Cc3ccc(OC)cc3)CC2)cc1`, for which the inhibition was 86.4% (active).
Then `CN(Cc1ccccn1)Cc1nc(-c2ccc(Cl)cc2)no1`, with -2.18%; and `COC(=O)c1nc(NC(=O)c2ccc(F)cc2)n[nH]1`, with -2.13%; and `Cc1ccc(C(=O)NC(=S)Nc2ccccc2C)cc1`, with 0.17%.
With `CC(C)NC(=O)C(=O)NCCN1CCN(S(=O)(=O)c2ccc(Cl)cc2)CC1`, the inhibition is -8.08%.
Regarding `CC(O)CNCCOc1cccc(Oc2ccccc2)c1` (configuration not stated), the inhibition was 95.9% (active).
The value for `COc1cccc(Cn2cnc3c([N+](=O)[O-])c(C)c(C)cc32)c1` was 12.1%; that for `CCOc1ccc(-n2c(O)c(/C=N/Nc3nc(C)cc(C)n3)c3ccccc3c2=O)cc1` was 14%; that for `CC(C)Cn1c(CCC(=O)O)ccc1-c1cccs1` was 95.5% (active).
Then `O=C(COC(=O)c1ccco1)NCc1ccc(Cl)cc1`, with -4.2%; and `CN(C)C(=O)CSc1n[nH]c(-c2ccco2)n1`, with -3.34%.
Then `Cc1nonc1NC(=O)CSc1nc2ccccc2cc1C#N`, with 1.85%; and `CC1CN(C2CCN(C(=O)COc3ccccc3)CC2)CC(C)O1` (configuration not stated), with 88.1% (active); and `Cc1ccc(C(=O)N2CCN(S(=O)(=O)N3CCOCC3)CC2)cc1`, with -2.24%.
Take `CN(C)S(=O)(=O)c1cccc(NC(=O)COC(=O)C2(c3ccccc3F)CCCC2)c1`: the inhibition is 28.6%.
The value for `Clc1cccc(-c2nc(NCC3CCCO3)c3ccccc3n2)c1` (configuration not stated) was 76.4% (active).
For the molecule `O=C(O)c1cccc(NC(=O)c2cc(-c3cccc(Cl)c3)nc3ccccc23)c1`, the inhibition was -4.68%.
Consider `COc1ccc(Br)cc1CN1CCN(C(=O)c2cccc(OC)c2OC)CC1`, for which the inhibition is 0.16%.
The value for `CCS(=O)(=O)Nc1ccc(C2=NN(C(C)=O)C(c3cccs3)C2)cc1` (configuration not stated) was 0.67%; that for `c1ccc(-c2cc3c(NCC4COc5ccccc5O4)ncnc3s2)cc1` (configuration not stated) was 98.8% (active); that for `Cc1ncn(C23CC4CC(CC(O)(C4)C2)C3)n1` was -5.82%.
Then `O=C(N/N=C/c1ccco1)c1ccc(NC(=O)C2CC2)cc1`, with 5.98%; and `CCOC(=O)c1cccc(NC(=O)CN(c2ccc(C)cc2)S(=O)(=O)c2c(C)noc2C)c1`, with 22.7%; and `CC1COc2ccccc2N1C(=O)c1cccnc1Cl` (configuration not stated), with -4%.
For `COc1ccccc1Nc1nc(N)nc(CN(C)C2CCCCC2)n1`, the inhibition is 0.98%.
Then `Cc1ccc2c(C(=O)CN3CCCC3)c(C)[nH]c2c1`, with 8.69%; and `CCC1CCCCN1C(=O)CSc1nc(C)cc(C)n1` (configuration not stated), with 11.3%; and `COC(=O)c1ccc(CSc2nc3ccccc3c(=O)n2-c2cccc(OC)c2)o1`, with 46.8%.
Take `CCOc1ccc(C(=O)NC(=S)Nc2ccc(N3CCOCC3)c(Cl)c2)cc1[N+](=O)[O-]`: the inhibition is 100% (active).
With `COc1ccc(-c2nn(-c3ccccc3)cc2C(=O)Nc2nccs2)cc1OC`, the inhibition is 21.8%.
The value for `Cc1ccc2[nH]c(=O)c(CN(CC3COCCO3)C(=O)Nc3ccccc3C)cc2c1` (configuration not stated) was 4%.
Then `Cn1c(=N)n(CC(O)c2ccccc2)c2ccccc21` (configuration not stated), with 3.48%; and `CCc1nc(C)cn1S(=O)(=O)c1cc([N+](=O)[O-])ccc1Cl`, with 89.9% (active); and `OCCN(Cc1ccccc1)Cc1ccc(Cl)cc1`, with 78.8% (active).
`CN(C)S(=O)(=O)c1cccc(NC(=S)N/N=C/C(=O)c2ccccc2)c1`: the inhibition was 2.84%.
For `O=C(Nc1ccc(F)cc1)C1CCN(C(=O)c2ccc([N+](=O)[O-])cc2)CC1`, the inhibition is 5.08%.
On to `S=C(NCc1cccs1)Nc1ccc(Cl)cc1`, for which the inhibition is 10.1%.
On to `COc1ccc(C(=O)NC(=S)Nc2ccc(Cl)cn2)cc1OC`, for which the inhibition is -4.99%.
`COc1ccc(-n2nc(C(=O)Nc3cc(OC)c(OC)c(OC)c3)c3ccccc3c2=O)c(OC)c1`: the inhibition is 0.87%.
The value for `CCOC(=O)CCCNC(=O)COC(=O)/C=C/c1ccc2c(c1)OCO2` was -1.67%.
On to `Cc1cc(C(=O)N/N=C/c2cc([N+](=O)[O-])cc(C)c2O)n[nH]1`, for which the inhibition was 80.3% (active).
`Cc1nccn1CC(=O)N/N=C/c1ccc(O)c(O)c1`: the inhibition is -6.58%.
The value for `O=C(C1CCCO1)N1CCN(C(=S)NC2CC2)CC1` (configuration not stated) was -5.96%; that for `C=CCn1c2ccccc2c2nnc(SCc3[nH]c(=O)[nH]c3C(=O)CCCCC(=O)OCC)nc21` was 4.8%.
Then `O=C1/C(=C/c2cccs2)CCC1C1CCCC1` (configuration not stated), with -9.7%; and `CN(C)c1nc(-c2cccnc2)nc(-c2ccc(Cl)cc2)c1C#N`, with 8.3%; and `CC(Nc1nc(N2CCCC2)nc2ccccc12)c1ccccc1` (configuration not stated), with 100% (active).
In the case of `Cc1cc(C)cc(N(CC(=O)NCCSCc2ccco2)S(C)(=O)=O)c1`, the inhibition was -4.83%.
Then `O=C(CCCCCn1c(=O)[nH]c2ccccc2c1=O)NCCc1c[nH]c2ccccc12`, with 97.7% (active); and `CCOc1ccc(C(c2c(C)[nH][nH]c2=O)c2c(C)[nH][nH]c2=O)cc1OCC`, with 22.5%.
Then `COc1ccc(/C=C2\CCc3ccccc3C2=O)c(OC)c1OC`, with 8.72%.
Then `CCc1ccc(/C=C2\SC(N3CCOCC3)=NC2=O)cc1`, with 12.3%.
With `COc1ccc(-n2nnnc2SCC(=O)NCc2cccs2)cc1`, the inhibition was -3.26%.
On to `CC(=O)Nc1ccc(Nc2c3ccccc3nc3ccccc23)cc1`, for which the inhibition was 101% (active).
The value for `N#Cc1c(NC(=O)CCCl)sc2c1CCCCC2` was -0.81%; that for `COc1ccccc1NC(=O)CSc1nnc(C)n1CC1CCCO1` (configuration not stated) was -2.8%.
Turning to `CCO[C@H]1OC(C(=O)NCc2ccccc2)=C[C@@H](c2coc3ccccc3c2=O)[C@@H]1CCCO`, the inhibition was 8.75%.
Then `CC(=O)Nc1cccc([N+](=O)[O-])c1`, with -0.87%; and `Cn1c(=O)c2c(ncn2CC(COCc2ccccc2Cl)OCc2ccccc2Cl)n(C)c1=O` (configuration not stated), with 96.2% (active).
Then `COc1ccc([N+](=O)[O-])cc1C1NN=C(c2cccc3ccccc23)S1` (configuration not stated), with -6.23%; and `CCC1(CC)NC(=O)N(CC(=O)OCC(=O)NC(=O)c2ccccc2)C1=O`, with 10.3%.
Regarding `COc1cccc(/C=N/Nc2cc(C)nc(-c3ccccc3O)n2)c1O`, the inhibition is 71.2% (active).
Consider `Fc1cc(F)c2nc(N3CCOCC3)sc2c1`, for which the inhibition was -5.44%.
On to `O=c1cc(CO)oc(C(Nc2cccc(C(F)(F)F)c2)c2ccccn2)c1O` (configuration not stated), for which the inhibition is 2.74%.
Take `COc1cc(OC)c(C(=O)OCC(=O)N2CC(=O)Nc3ccccc32)cc1OC`: the inhibition is -4.64%.
Turning to `CC/C(O)=C1\C(=O)CC(C)(C)CC1=NCCc1nc2ccccc2[nH]1`, the inhibition is 2.52%.
As for `COCCNc1nc2nonc2nc1N(C)Cc1ccc(C)cc1`, the inhibition was 2.88%.

What is called inhibition is the relative decrease from the control value, in per cent.

The record behind these values is PubChem BioAssay AID1063 (University of Pittsburgh Molecular Library Screening Center, 2008).
